# From PubChem BioAssay (NCI)
# This is part of a sample that, as a whole, favours compounds with a hit. Of some 83,000 tested, about 20% had one in any assay.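 Activity criterion: percent growth below 10, measured after cells in 96-well plates were exposed to a single compound concentration for 48 hours.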 A number with no mark means an inactive call. Calls of active or inactive are those of the source.
# What was measured:
# Test in all cases: NCI-60 one-dose screen, 48 h (100 = growth as untreated, 0 = no growth, -100 = all killed)
# Conditions in all cases: 10 µM unless noted
# HCT-15 colon = test system: HCT-15 colon
# HT29 colon = test system: HT29 colon
# SNB-75 CNS = test system: SNB-75 CNS
# SNB-19 CNS = test system: SNB-19 CNS
# U251 CNS = test system: U251 CNS
# PC-3 prostate = test system: PC-3 prostate
# SK-MEL-5 melanoma = test system: SK-MEL-5 melanoma
# UACC-62 melanoma = test system: UACC-62 melanoma
# LOX IMVI melanoma = test system: LOX IMVI melanoma
# SK-MEL-28 melanoma = test system: SK-MEL-28 melanoma
# SK-MEL-2 melanoma = test system: SK-MEL-2 melanoma
# EKVX NSCLC = test system: EKVX NSCLC
# SN12C renal = test system: SN12C renal
# UO-31 renal = test system: UO-31 renal
# TK-10 renal = test system: TK-10 renal
# ACHN renal = test system: ACHN renal
# CAKI-1 renal = test system: CAKI-1 renal
# A498 renal = test system: A498 renal
# CCRF-CEM leukemia = test system: CCRF-CEM leukemia
# MOLT-4 leukemia = test system: MOLT-4 leukemia
Compound,growth (HCT-15 colon),growth (HT29 colon),growth (SNB-75 CNS),growth (SNB-19 CNS),growth (U251 CNS),growth (PC-3 prostate),growth (SK-MEL-5 melanoma),growth (UACC-62 melanoma),growth (LOX IMVI melanoma),growth (SK-MEL-28 melanoma),growth (SK-MEL-2 melanoma),growth (EKVX NSCLC),growth (SN12C renal),growth (UO-31 renal),growth (TK-10 renal),growth (ACHN renal),growth (CAKI-1 renal),growth (A498 renal),growth (CCRF-CEM leukemia),growth (MOLT-4 leukemia)
CCCCCCCCCCCCCC[n+]1cccc(C(N)=O)c1,67.6%,0.436% (active),-57.2% (active),-69.4% (active),-72.7% (active),-29% (active),-90.9% (active),1.18% (active),15.7%,28.5%,-12.1% (active),-16.2% (active),1.56% (active),62%,24%,35.4%,15.5%,61.1%,-18.8% (active),-31% (active)
COc1ccc(-c2cc(-c3ccccc3)nc(NCCNc3ccnc4cc(Cl)ccc34)n2)cc1,-81% (active),-48.8% (active),-68.3% (active),-83.7% (active),-84.3% (active),-81.8% (active),-97.6% (active),-89.9% (active),-79% (active),-92.8% (active),-77.3% (active),-88.1% (active),-92.9% (active),-91.9% (active),-81.7% (active),-94.2% (active),-86.5% (active),5.73% (active),-30.7% (active),-44.4% (active)
COc1ccc2nc3cc(Cl)ccc3c(Nc3ccc(O)c(CN4CCCC4)c3)c2c1,0.129% (active),-22.8% (active),31.5%,62.5%,0.559% (active),24.2%,41.1%,51.9%,-68.6% (active),82.9%,-57.6% (active),51.3%,47.8%,-46.2% (active),10.2%,-38.9% (active),8.96% (active),62.3%,-6.84% (active),0.985% (active)
C[C@]12CCc3nc(Nc4ccccc4)sc3C1=CC[C@@H]1[C@@H]2CC[C@]2(C)/C(=N/NC(N)=S)CC[C@@H]12,-11.6% (active),5.72% (active),35.3%,62.1%,37.3%,26.6%,38.1%,42.6%,69.6%,63.6%,66.9%,78.2%,49.2%,60%,38.3%,31.6%,49.6%,48%,18.7%,8.01% (active)
CCOC(=O)c1nc2c3ccccc3ccn2c1C(=O)OC,97%,90.1%,78.9%,91.4%,96.2%,105%,96.6%,89.4%,109%,96.5%,102%,80.2%,96.9%,91.7%,81.1%,94%,97.2%,64%,88.2%,84.5%
C#CCNC(=O)CC[C@]1(C)[C@H]2CC[C@@H]3[C@@H]([C@@](C)(O)CCC=C(C)C)CC[C@@]3(C)[C@]2(C)CC[C@H]1C(=C)C,67.3% [100 µM],-30.8% [100 µM] (active),-19% [100 µM] (active),60.9% [100 µM],-71.4% [100 µM] (active),20.5% [100 µM],9.4% [100 µM] (active),34% [100 µM],-67.7% [100 µM] (active),54.1% [100 µM],49.1% [100 µM],71.7% [100 µM],43.9% [100 µM],-95.8% [100 µM] (active),70.5% [100 µM],7.69% [100 µM] (active),1.83% [100 µM] (active),67.1% [100 µM],-34.4% [100 µM] (active),-29% [100 µM] (active)
CC(C)c1ccc(C(=O)Nc2sc3c(c2C#N)CCC(=O)C3)cc1,-24.5% (active),8.34% (active),-42.1% (active),11.4%,15%,1.47% (active),-62.9% (active),-27.8% (active),16.7%,22.3%,-20.1% (active),7.96% (active),4.66% (active),-97% (active),0.974% (active),-90.5% (active),-44.3% (active),24.6%,1.37% (active),0.0788% (active)
COCc1nc2ccccc2[nH]1,97.7%,104%,95.8%,101%,98.3%,104%,99.5%,99.1%,99.3%,98.8%,102%,93.9%,104%,87.3%,97.3%,99.9%,93.4%,104%,105%,93%
CCCCNC(=O)NS(=O)(=O)Cc1ccccc1,109%,114%,95.3%,114%,96.4%,102%,107%,104%,107%,108%,119%,122%,113%,82.8%,118%,106%,100%,110%,93.1%,97.5%
COc1ccc(C(=O)CCC(=O)O)cc1,77.6%,49.8%,99.9%,104%,83.1%,92.5%,99.8%,99.7%,90.2%,112%,102%,78.7%,89%,71.7%,105%,100%,98.4%,104%,48.6%,86.2%
O=C(N[C@@H]1CCCc2ccccc21)[C@H](CCC(=O)N1CCN(C2CCCCC2)CC1)N1C(=O)[C@@H](N2C(=O)OC[C@@H]2c2ccccc2)[C@H]1/C=C/c1ccccc1,12.1%,-14.2% (active),65.7%,39.2%,30.6%,12.1%,-93.2% (active),51%,-40.5% (active),24.8%,20.6%,51.2%,25.4%,21%,47%,36.4%,37.9%,31.8%,22.8%,-1.99% (active)
CCCCCCCCCCCCCCCCCCNC(=S)N/N=C/c1ccc(OC)c(OC)c1,88.4%,99.9%,88.2%,94%,90.1%,92.1%,95.3%,86.1%,95.2%,100%,111%,92.9%,93.4%,77.1%,104%,102%,93.9%,82.4%,91.7%,100%
C[N+](C)(C)c1ncnc2[n-]cnc12,104%,104%,82.1%,91.2%,91.6%,92%,90.1%,83.2%,75.5%,94.6%,107%,81.8%,72.3%,87.8%,78.9%,95.3%,58.8%,81.5%,119%,102%
O=C1Nc2ccccc2/C1=C/C(=O)c1ccc(N2CCOCC2)cc1,93%,83.4%,90.5%,93.9%,81.9%,84.6%,101%,83.2%,88.9%,107%,99%,98%,93.7%,59.6%,102%,72.7%,78.4%,89.7%,9.92% (active),47.8%
CCCCC1COc2cccc3c2N1C=C/C3=C\C(=O)n1ccc2ccccc21 (stereo not given),47.6%,43.9%,14.5%,84.9%,76.5%,65.9%,78.5%,56.3%,76%,92.5%,70.7%,82.9%,94.7%,57.5%,118%,88.5%,41%,70.1%,67%,40.9%
